Molecules are shown by their SMILES. In all, about 340,000 compounds went through this assay and about 2,800 (0.82%) were called active.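 The calls were made as follows: active = B-score under library mean minus 4 SD, starting fluorescence ratio at most library mean plus 5 SD; inactive = the rest.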 The entries come from a sample that favours actives as a whole.

For this assay, the target named is Potassium channel subfamily K member 3 (Homo sapiens) (UniProt O14649). The assay can be described thus: human KCNK3 channel inhibitors, primary screen, CHO cells, FluxOR thallium flux, B-score (AID 602410).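 As to B-score: more negative B-score means stronger inhibition of thallium flux through KCNK3.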 The following applies: FluxOR fluorescence, at 10 µM; active compounds read low.
Potassium channel subfamily K member 3 (Homo sapiens), sequence (O14649 whole entry, looked up): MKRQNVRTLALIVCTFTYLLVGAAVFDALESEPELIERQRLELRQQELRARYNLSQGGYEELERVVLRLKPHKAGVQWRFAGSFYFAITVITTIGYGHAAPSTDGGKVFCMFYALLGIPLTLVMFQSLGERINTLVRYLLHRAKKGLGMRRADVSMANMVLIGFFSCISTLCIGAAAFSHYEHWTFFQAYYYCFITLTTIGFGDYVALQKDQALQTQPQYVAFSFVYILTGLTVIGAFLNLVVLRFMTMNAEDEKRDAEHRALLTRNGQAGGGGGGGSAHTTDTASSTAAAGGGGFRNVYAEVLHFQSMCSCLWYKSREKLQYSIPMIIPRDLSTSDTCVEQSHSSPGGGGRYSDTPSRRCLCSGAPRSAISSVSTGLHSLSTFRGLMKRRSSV
As for `O=C(CCl)N(Cc1cccc([N+](=O)[O-])c1)c1cccc(Cl)c1`, the B-score entry is “inactive”. In the case of `COc1ccc(Cl)cc1NC(=O)CN(C)C(=O)c1cc(-c2cccs2)nn1-c1ccccc1`, the B-score result is “inactive”. Regarding `CCCc1cc(C(=O)N2CCCC(CO)(CCCc3ccccc3)C2)n(C)n1` (configuration not stated), the B-score was -9.3 (active). As for `CCOc1ccc(S(=O)(=O)N(CC(=O)NCC(F)(F)F)Cc2ccco2)cc1`, the B-score entry is “inactive”. The entry for `Cc1nnc(C)c2c(C)n(N)c(C)c12` is “inactive”; for `O=S(=O)(O)CCN1CCOCC1` it is “inactive”; for `O=C(CC1NCCc2ccccc21)Nc1cccc(Cl)c1` (configuration not stated) it is -8.87 (active). The entry for `CN(C)S(=O)(=O)c1ccc(NC(=O)COC(=O)Cn2[nH]c(=O)c3ccccc3c2=O)cc1` is “inactive”. Turning to `N#Cc1c(NC(=O)CCCN2C(=O)c3ccccc3C2=O)oc(-c2ccccc2)c1-c1ccccc1`, the B-score result was “inactive”. With `COc1cccc(CN(C)CC(O)COC(c2ccccc2)c2ccccc2C)c1` (configuration not stated), the B-score was -12.7 (active). For `Cc1ccc(NC(=O)COc2ccc(-n3ccnc3)cc2)cc1Cl`, the B-score result was “inactive”. The figure for `Cc1cccc2c1-c1sc(C(=O)NCCCN3CCc4ccccc4C3)cc1CO2` is -9.55 (active); for `Cc1cccc(-c2c(NC(=O)c3ccco3)oc3ccc(Cl)cc3c2=O)c1` it is “inactive”; for `CC(C)c1ccc(OCC(O)Cn2cnc3ccccc32)cc1` (configuration not stated) it is “inactive”.

Take `Cc1cccc(N(C(=O)Cn2nnc(-c3ccc(C)o3)n2)C(C(=O)NC2CCCC2)c2ccncc2)c1` (configuration not stated): the B-score result was “inactive”. Next, `CC(=O)c1c(Nc2ccccc2)sc(C(=O)c2ccccc2)c1C`: “inactive”. The entry for `Cc1c(NS(=O)(=O)c2ccc(NC3CCCC3)c([N+](=O)[O-])c2)c(=O)n(-c2ccccc2)n1C` is “inactive”; for `COC(=O)c1cc(NC2c3ccccc3C(=O)N2c2ccc(Cl)cn2)cc(C(=O)OC)c1` (configuration not stated) it is -10.8 (active). Next, `Cc1cc(C)cc(C(=O)NCCN2CCOCC2)c1`: “inactive”; `CS(=O)(=O)Nc1ccccc1N=C(c1ccccc1)c1ccccc1`: “inactive”. Regarding `CCn1ncc(Br)c1C(=O)Nc1cc(C)ccc1F`, the B-score was -9.47 (active).

Regarding `CCC(C)(C)n1nnnc1C(c1cccs1)N1CCN(c2nc3ccccc3s2)CC1` (configuration not stated), the B-score is -9.57 (active).

Turning to `COCC(=O)Nc1cc(C(=O)OC)cc(C(=O)OC)c1`, the B-score result was “inactive”. For the compound `Cc1nn(CC(=O)Nc2nc3ccccc3s2)c(C)c1[N+](=O)[O-]`, the B-score is -10.5 (active). Next, `COc1cccc(-n2c(=S)sc3c(=O)n(-c4ccccc4OC)c(SCC4OCCO4)nc32)c1`: “inactive”; `CN1CCN(C(=O)/C(=C\c2cccs2)NC(=O)c2cccs2)CC1`: “inactive”. On to `CC(C)Nc1nnc(SCC(=O)/C=C2\N(C)c3ccccc3C2(C)C)s1`, for which the B-score result was “inactive”. For the compound `Cc1cccc(C(=O)NC(=S)N2CCN(c3ccc([N+](=O)[O-])cc3)CC2)c1`, the B-score result is “inactive”.

For `CC1(C)CC(=O)C/C(=N\NC(=O)c2cccs2)C1`, the B-score entry was “inactive”.

Consider `O=C(COc1ccc2c(C(F)(F)F)cc(=O)oc2c1)Nc1ccc2c(c1)OCCO2`, for which the B-score entry is “inactive”. Next, `CCOc1ccc(S(=O)(=O)N2CCC(C(=O)OCc3ccc(OC)cc3)CC2)cc1`: “inactive”; `COC(=O)COc1ccc2c(c1C)O/C(=C\c1ccco1)C2=O`: “inactive”.

For `CC(C(=O)c1ccc(-c2ccccc2)cc1)[n+]1cccc(Br)c1` (configuration not stated), the B-score entry is “inactive”.

As to `Cc1ccccc1CC1(CO)CCCN(C(=O)c2cc(-c3ccccc3)no2)C1` (configuration not stated), the B-score result is “inactive”.

For the compound `O=C(/C=C/NNC(=O)c1cccc(Br)c1)c1ccccc1`, the B-score was -9.94 (active). Consider `O=C(CS(=O)(=O)Cc1ccccc1)Nc1cccnc1`, for which the B-score result is “inactive”. Next, `CCOC(=O)N1CCN(Cc2nc(Cc3cccc(C(F)(F)F)c3)no2)CC1`: “inactive”; `O=C(O)C(CCc1ccccn1)c1ccccc1` (configuration not stated): “inactive”; `CC1CCCCC12NC(=O)N(CC(=O)OCc1c(F)cccc1Cl)C2=O` (configuration not stated): “inactive”. Consider `CC(C)OCC(O)CN1CCN(C(c2ccccc2)c2ccccc2)CC1` (configuration not stated), for which the B-score result is “inactive”. As to `CC(C(=O)NC1CCCC1)N(c1ccc(Oc2ccccc2)cc1)S(C)(=O)=O` (configuration not stated), the B-score result is “inactive”. Turning to `C=CCN1CN(S(=O)(=O)c2ccc(OC)cc2)c2nc3ccccc3nc21`, the B-score result was “inactive”. For `COc1ccc2sc(-c3ccc(N(C)C)cc3)c(C#CCO)c2c1`, the B-score result was “inactive”. For `Cc1cc(C(=O)NCCc2ccc(Cl)cc2)n(-c2ccccc2)n1`, the B-score result is “inactive”. Regarding `O=C(NC1CC1)C1CCCN(C(=O)NC2CCCCC2)C1` (configuration not stated), the B-score entry was “inactive”. Next, `N#C/C(=C\C1=C(N2CCOCC2)C(=C\c2ccccc2)/CC1)C(=O)Nc1ccccc1F`: “inactive”; `O=C(c1cc(-c2ccc(O)cc2)on1)N1CCCc2ccccc21`: -9.08 (active).

In the case of `Cc1ccc(C(C)C)cc1OCC(=O)Nc1ccccc1N1CCCC1`, the B-score result is “inactive”.

Take `Cc1ccc(O)c(CNc2nc3ccccc3[nH]2)c1`: the B-score result is “inactive”. The entry for `O=C(N/N=C/c1cccc(O)c1)c1cc2c(ccc3ccccc32)o1` is “inactive”; for `O=C(O)Cc1csc(NC(=O)CSc2nnnn2-c2ccc(O)cc2)n1` it is “inactive”.

For `O=C(c1ccc(F)cc1)C1CCN(Cc2cn[nH]c2-c2ccccc2)CC1`, the B-score entry was “inactive”. For the compound `Cc1ccc(C(=O)OCC(=O)NC(=O)Cc2ccccc2)c(O)c1`, the B-score result is “inactive”.

In the case of `Cn1c(=O)c2sccc2n(Cc2ccc(Br)cc2)c1=O`, the B-score result was “inactive”. Turning to `O=C(CSc1nc2ccccc2c(=O)n1Cc1ccc(F)cc1)NCC1CCCO1` (configuration not stated), the B-score entry was “inactive”. For the compound `CCc1cc(C(c2ccccc2OC)N2CCOCC2)c(NC(=O)c2ccccc2)s1` (configuration not stated), the B-score is -8.97 (active). Next, `Cn1cc(Cl)c(C(=O)NNC(=S)Nc2cccc(Cl)c2)n1`: “inactive”; `C/C(CC(C)C)=N\Oc1nc(C)cc(C)n1`: “inactive”; `CCOc1ccccc1NC(=O)c1cc(S(=O)(=O)N2CCC3(CC2)OCCO3)ccc1F`: “inactive”. In the case of `O=C(N/N=C/c1sc(N2CCCCC2)nc1-c1cccs1)c1cccnc1`, the B-score is -10.7 (active).

For the compound `COc1ccc(-c2nc(CCNC(=O)c3ccc(Br)o3)cs2)cc1`, the B-score was -10.2 (active). Turning to `COc1ccc(OC)c(C(c2nnnn2C(C)(C)C)N2CCc3ccccc3C2)c1` (configuration not stated), the B-score result is “inactive”. On to `O=C(NCCc1c[nH]c2ccccc12)c1cccc(Br)c1`, for which the B-score is -11.8 (active). Take `Cc1cccc2cc3c(N)c(C(=O)N4CCCc5ccccc54)sc3nc12`: the B-score entry is “inactive”.

`Cc1ccc(OCC(=O)c2cc(C)n(Cc3ccco3)c2C)c([N+](=O)[O-])n1`: the B-score entry is “inactive”. As to `Fc1cccc2ncnc(OCc3ccccc3)c12`, the B-score entry was “inactive”. Next, `Cc1ccc2nc(NC(=O)C3CSC4(C)CCC(=O)N34)sc2c1` (configuration not stated): “inactive”.
